Assay [1] has as its target Serine/threonine-protein kinase SIK1 (Homo sapiens) (UniProt P57059). To be noted: at 10 µM.
Assay [2] concerns the target SRSF protein kinase 1 (Homo sapiens) (UniProt Q96SB4). To be noted: at 1 µM.
For assay [3] the target is unchanged. To be noted: at 10 µM.
The target of assay [4] is SRSF protein kinase 2 (Homo sapiens) (UniProt P78362). To be noted: at 1 µM.
The target is the same in assay [5]. To be noted: at 10 µM.
Assay [6] has as its target Serine/threonine-protein kinase 33 (Homo sapiens) (UniProt Q9BYT3). To be noted: at 1 µM.
Assay [7] shares this target. To be noted: at 10 µM.
Assay [8] has as its target Serine/threonine-protein kinase PLK2 (Homo sapiens) (UniProt Q9NYY3). To be noted: at 1 µM.
The target is the same in assay [9]. To be noted: at 10 µM.
Assay [10] addresses Tyrosine-protein kinase SYK (Homo sapiens) (UniProt P43405). To be noted: at 1 µM.
Assay [11] has the same target. To be noted: at 10 µM.
Assay [12] concerns the target T1, Mitogen-activated protein kinase kinase kinase 7 (Homo sapiens) (UniProt O43318).
T1 sequence (whole entry): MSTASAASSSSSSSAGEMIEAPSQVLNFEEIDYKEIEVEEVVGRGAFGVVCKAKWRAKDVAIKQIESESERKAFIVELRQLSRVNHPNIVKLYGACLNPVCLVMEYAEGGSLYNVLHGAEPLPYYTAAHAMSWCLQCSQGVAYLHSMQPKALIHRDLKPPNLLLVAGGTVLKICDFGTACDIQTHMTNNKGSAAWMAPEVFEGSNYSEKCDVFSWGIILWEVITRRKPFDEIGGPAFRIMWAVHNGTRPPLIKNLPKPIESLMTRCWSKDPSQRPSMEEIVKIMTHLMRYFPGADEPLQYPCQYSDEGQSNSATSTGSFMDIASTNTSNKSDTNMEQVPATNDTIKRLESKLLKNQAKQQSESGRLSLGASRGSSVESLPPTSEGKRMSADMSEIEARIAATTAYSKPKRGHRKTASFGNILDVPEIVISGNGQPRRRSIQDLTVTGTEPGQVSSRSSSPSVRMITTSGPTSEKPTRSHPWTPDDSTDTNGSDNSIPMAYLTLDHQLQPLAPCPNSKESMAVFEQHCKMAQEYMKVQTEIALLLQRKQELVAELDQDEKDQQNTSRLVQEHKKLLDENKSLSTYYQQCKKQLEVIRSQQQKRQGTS
To be noted: at 1 µM.

For assay [13], the target named is T1, Mitogen-activated protein kinase kinase kinase 7 (Homo sapiens). To be noted: at 10 µM.
For assay [14], the target named is T2, Serine/threonine-protein kinase TAO1 (Homo sapiens) (UniProt Q7L7X3).
T2 sequence (whole entry): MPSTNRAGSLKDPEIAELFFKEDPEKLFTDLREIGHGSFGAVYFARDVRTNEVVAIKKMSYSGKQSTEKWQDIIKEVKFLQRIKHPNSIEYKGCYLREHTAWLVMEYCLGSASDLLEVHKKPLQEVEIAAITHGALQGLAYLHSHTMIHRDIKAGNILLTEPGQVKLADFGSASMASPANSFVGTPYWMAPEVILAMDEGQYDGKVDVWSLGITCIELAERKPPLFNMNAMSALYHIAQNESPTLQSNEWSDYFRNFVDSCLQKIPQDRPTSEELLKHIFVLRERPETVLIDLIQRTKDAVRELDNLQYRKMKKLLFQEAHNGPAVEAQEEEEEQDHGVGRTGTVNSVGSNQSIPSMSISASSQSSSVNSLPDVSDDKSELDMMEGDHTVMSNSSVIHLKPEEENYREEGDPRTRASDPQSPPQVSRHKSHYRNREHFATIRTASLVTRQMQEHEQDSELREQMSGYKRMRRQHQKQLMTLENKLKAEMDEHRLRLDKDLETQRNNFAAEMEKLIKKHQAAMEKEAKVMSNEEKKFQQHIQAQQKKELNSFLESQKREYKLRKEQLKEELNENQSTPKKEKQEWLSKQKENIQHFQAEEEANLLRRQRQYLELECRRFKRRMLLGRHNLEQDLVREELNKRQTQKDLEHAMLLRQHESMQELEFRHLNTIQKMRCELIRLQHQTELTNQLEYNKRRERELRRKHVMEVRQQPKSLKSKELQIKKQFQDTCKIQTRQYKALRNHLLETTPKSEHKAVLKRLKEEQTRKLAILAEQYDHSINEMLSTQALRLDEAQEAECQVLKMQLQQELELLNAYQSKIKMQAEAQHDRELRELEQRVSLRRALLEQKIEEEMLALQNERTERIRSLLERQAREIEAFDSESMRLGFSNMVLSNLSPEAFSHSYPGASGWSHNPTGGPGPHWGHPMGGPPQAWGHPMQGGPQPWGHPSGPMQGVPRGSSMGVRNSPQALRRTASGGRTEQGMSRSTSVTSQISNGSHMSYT
To be noted: at 1 µM.

The target of assay [15] is T2, Serine/threonine-protein kinase TAO1 (Homo sapiens). To be noted: at 10 µM.
Assay [16] addresses T3, Serine/threonine-protein kinase TAO2 (Homo sapiens) (UniProt Q9UL54).
T3 sequence (whole entry): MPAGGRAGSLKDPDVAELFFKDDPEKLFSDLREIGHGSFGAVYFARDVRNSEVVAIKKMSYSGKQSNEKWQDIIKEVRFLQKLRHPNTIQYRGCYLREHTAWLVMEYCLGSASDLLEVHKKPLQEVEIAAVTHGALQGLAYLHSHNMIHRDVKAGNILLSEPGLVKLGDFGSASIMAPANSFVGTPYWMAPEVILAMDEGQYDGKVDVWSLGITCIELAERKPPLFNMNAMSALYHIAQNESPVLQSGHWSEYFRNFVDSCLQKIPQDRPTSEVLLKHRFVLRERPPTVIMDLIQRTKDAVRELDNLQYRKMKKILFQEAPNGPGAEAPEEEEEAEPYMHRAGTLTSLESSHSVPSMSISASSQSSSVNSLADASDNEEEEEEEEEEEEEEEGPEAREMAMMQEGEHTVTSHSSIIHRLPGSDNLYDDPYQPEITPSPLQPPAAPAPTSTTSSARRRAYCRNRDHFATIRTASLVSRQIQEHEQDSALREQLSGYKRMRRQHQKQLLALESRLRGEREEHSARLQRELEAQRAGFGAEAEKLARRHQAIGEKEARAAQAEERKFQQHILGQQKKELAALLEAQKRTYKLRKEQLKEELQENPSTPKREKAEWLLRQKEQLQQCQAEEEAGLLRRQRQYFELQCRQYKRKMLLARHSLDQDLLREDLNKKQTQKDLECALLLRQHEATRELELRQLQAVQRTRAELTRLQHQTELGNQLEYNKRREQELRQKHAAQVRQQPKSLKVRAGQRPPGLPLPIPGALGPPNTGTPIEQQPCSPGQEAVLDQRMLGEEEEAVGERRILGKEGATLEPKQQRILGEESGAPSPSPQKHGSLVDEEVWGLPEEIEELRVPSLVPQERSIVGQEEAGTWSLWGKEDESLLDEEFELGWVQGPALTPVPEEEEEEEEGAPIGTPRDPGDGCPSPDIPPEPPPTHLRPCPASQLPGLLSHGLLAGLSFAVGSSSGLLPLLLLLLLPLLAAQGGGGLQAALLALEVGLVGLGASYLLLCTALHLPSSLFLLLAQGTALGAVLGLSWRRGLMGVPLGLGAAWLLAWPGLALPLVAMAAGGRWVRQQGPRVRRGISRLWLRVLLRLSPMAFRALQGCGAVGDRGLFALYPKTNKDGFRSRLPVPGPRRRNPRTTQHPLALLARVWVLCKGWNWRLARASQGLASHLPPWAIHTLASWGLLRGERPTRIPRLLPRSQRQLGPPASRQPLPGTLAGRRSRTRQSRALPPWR
To be noted: at 1 µM.

Assay [17] has as its target T3, Serine/threonine-protein kinase TAO2 (Homo sapiens). To be noted: at 10 µM.
Assay [18] concerns the target T4, Serine/threonine-protein kinase TAO3 (Homo sapiens) (UniProt Q9H2K8).
T4 sequence (whole entry): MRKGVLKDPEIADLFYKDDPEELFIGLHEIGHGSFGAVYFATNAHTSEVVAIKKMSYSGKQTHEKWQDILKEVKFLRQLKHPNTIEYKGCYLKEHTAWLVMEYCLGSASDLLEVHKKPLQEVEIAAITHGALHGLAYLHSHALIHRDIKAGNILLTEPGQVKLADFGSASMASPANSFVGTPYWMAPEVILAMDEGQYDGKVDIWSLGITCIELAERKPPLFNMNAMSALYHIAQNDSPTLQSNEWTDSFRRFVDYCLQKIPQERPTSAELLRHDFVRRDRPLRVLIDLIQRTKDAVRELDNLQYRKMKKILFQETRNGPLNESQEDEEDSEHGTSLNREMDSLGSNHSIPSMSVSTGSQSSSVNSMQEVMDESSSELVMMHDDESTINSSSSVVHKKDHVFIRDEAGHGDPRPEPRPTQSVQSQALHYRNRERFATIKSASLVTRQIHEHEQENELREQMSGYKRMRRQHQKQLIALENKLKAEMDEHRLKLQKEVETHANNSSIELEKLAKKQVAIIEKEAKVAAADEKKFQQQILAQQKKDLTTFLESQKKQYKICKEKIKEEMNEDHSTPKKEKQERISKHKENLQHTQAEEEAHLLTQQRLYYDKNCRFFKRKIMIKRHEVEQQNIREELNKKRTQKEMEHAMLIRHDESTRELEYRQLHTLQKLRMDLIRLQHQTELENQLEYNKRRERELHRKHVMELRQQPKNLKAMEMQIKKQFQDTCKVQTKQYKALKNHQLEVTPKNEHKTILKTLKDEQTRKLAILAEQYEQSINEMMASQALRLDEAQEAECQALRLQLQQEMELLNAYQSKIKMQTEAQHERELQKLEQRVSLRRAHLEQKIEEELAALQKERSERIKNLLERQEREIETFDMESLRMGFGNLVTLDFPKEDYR
To be noted: at 1 µM.

Assay [19] concerns the target T4, Serine/threonine-protein kinase TAO3 (Homo sapiens). To be noted: at 10 µM.
Assay [20] deals with T5, Serine/threonine-protein kinase TBK1 (Homo sapiens) (UniProt Q9UHD2).
T5 sequence (whole entry): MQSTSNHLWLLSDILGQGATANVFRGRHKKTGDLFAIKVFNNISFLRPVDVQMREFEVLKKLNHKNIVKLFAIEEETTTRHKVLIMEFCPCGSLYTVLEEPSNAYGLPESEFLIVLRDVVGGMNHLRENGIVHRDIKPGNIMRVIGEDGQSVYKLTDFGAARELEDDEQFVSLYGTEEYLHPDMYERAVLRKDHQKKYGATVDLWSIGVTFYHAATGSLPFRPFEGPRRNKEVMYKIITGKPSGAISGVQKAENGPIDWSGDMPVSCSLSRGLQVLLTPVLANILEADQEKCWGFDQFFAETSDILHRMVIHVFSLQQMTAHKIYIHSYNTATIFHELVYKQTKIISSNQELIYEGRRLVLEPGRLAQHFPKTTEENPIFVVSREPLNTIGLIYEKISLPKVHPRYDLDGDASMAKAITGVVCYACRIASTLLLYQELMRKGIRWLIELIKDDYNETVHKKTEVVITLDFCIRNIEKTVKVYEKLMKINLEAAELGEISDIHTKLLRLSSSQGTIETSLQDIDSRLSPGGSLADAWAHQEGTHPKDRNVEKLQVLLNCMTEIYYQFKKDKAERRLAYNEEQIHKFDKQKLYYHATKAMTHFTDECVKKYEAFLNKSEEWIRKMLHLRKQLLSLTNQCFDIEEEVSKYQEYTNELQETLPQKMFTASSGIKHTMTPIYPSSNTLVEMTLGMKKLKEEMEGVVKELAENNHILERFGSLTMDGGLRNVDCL
To be noted: at 1 µM.

Each structure is given as a SMILES string.

Serine/threonine-protein kinase SIK1 (Homo sapiens), sequence (P57059 whole entry): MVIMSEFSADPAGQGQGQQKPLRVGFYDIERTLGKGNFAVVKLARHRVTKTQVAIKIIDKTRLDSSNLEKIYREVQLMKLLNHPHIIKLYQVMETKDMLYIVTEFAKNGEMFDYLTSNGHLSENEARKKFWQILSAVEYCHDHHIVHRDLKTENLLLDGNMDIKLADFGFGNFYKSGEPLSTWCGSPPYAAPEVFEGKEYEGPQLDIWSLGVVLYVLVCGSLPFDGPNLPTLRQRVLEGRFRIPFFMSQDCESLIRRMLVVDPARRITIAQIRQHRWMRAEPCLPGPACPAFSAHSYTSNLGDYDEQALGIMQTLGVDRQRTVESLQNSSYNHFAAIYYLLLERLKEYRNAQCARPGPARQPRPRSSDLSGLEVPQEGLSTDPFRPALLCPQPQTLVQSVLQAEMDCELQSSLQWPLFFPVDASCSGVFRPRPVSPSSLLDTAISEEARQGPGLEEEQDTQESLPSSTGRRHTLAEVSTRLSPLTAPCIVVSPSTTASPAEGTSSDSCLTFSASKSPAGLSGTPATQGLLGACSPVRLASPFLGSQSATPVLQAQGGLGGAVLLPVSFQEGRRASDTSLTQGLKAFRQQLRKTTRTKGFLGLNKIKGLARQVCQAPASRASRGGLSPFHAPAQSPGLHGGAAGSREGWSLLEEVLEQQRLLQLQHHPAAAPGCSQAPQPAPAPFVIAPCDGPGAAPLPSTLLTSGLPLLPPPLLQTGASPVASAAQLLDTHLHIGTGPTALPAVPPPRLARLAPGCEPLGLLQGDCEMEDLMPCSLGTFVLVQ
SRSF protein kinase 2 (Homo sapiens), sequence (P78362 whole entry, looked up): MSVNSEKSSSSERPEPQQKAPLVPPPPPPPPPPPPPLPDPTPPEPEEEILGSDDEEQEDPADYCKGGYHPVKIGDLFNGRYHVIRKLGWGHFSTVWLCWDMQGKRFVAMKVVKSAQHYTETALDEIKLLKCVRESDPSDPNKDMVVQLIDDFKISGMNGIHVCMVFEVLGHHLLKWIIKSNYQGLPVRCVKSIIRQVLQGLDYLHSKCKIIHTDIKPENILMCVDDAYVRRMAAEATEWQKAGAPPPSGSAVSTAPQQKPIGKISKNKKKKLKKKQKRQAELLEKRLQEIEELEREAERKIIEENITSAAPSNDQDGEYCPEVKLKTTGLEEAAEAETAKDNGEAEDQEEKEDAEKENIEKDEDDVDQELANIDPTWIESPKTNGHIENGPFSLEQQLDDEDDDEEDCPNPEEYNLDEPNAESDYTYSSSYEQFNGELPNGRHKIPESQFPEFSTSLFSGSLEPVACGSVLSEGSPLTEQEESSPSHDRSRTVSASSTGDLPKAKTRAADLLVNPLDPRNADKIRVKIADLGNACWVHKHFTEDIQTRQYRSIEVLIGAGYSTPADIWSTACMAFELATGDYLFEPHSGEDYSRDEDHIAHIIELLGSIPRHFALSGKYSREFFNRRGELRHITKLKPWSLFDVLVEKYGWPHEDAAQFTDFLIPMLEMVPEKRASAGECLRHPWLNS
Serine/threonine-protein kinase 33 (Homo sapiens), sequence (Q9BYT3 whole entry, looked up): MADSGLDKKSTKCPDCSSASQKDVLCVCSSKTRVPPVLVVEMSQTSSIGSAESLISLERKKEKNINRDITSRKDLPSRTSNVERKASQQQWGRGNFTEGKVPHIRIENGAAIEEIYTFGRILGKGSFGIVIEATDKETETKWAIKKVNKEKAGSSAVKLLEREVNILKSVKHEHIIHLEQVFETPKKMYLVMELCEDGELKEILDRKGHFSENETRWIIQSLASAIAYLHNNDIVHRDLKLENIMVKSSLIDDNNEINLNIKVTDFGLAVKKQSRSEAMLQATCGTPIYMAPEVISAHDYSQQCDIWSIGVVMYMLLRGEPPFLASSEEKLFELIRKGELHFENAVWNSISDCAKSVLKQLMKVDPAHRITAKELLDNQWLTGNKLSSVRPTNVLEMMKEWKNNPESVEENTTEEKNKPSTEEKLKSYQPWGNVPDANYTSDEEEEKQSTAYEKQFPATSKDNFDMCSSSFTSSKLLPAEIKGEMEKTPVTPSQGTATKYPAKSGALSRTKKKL
SRSF protein kinase 1 (Homo sapiens), sequence (Q96SB4 whole entry): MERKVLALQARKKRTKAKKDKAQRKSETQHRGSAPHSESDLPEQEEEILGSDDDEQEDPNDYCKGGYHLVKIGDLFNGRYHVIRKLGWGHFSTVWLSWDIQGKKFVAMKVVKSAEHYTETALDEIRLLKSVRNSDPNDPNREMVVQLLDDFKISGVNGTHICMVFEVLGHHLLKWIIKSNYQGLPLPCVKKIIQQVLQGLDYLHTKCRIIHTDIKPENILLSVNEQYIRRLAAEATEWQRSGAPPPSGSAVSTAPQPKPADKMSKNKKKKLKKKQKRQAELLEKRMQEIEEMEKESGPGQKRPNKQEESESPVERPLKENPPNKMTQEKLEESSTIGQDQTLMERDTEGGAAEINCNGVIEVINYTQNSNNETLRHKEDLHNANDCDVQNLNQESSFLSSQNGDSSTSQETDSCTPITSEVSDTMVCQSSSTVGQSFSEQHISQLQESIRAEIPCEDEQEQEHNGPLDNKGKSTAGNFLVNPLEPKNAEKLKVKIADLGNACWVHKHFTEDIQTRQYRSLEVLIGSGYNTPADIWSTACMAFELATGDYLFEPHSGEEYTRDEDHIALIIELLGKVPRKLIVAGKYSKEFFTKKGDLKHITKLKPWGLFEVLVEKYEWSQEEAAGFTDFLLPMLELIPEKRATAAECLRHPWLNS
Serine/threonine-protein kinase PLK2 (Homo sapiens), sequence (Q9NYY3 whole entry, looked up): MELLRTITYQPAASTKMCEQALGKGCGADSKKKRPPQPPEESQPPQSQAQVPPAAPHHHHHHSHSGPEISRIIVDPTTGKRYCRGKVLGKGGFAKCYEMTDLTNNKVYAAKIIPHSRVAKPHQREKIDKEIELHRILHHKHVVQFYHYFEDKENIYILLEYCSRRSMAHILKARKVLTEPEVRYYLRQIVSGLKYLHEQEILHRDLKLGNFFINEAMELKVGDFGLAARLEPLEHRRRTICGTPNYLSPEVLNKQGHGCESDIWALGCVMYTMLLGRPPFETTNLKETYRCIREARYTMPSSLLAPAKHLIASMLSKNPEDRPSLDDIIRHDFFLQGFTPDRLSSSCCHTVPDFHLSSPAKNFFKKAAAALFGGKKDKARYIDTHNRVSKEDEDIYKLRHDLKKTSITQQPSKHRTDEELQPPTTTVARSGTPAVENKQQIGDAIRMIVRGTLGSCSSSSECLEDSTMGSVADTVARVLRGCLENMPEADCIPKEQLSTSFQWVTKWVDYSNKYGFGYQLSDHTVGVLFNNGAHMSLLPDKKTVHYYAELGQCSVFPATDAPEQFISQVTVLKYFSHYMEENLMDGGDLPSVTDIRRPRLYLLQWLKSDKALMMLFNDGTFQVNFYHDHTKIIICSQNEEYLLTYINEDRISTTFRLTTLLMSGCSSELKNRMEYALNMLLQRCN

Regarding `O=c1c2ccccc2[nH]c(=S)n1CCN1CCC(=C(c2ccc(F)cc2)c2ccc(F)cc2)CC1`, the residual activity amounted to 80% in assay [1]; 81% in [2]; 81% in [3]; 108% in assay [4]; 97% in assay [5]; 103% in assay [6]. Further, the residual activity turned out to be 99% in assay [7]; 113% in assay [8]; 101% in assay [9]; 125% in [10]; 68% in [11]; 97% in assay [12]. In addition, the residual activity in [13] amounted to 83%; in assay [14], 109%; in [15], 88%; in [16], 107%; in assay [17], 79%; in [18] it was 109%. Also, the residual activity in assay [19] amounted to 86%; in assay [20], 91%.
`CC(=O)O/N=C1\C(=C2\C(=O)Nc3cc(Br)ccc32)Nc2ccccc21`: the residual activity in assay [1] stood at 3%; in assay [2], 106%; in assay [3], 100%; in assay [4] it was 102%; in [5], 78%; in [6] it was 98%. Besides, the residual activity in [7] stood at 79%; in assay [8], 104%; in assay [9], 98%; in [10], 80%; in assay [11], 40%; in assay [12], 91%. Further, the residual activity was determined as 85% in assay [13]; 89% in [14]; 79% in assay [15]; 81% in [16]; 83% in [17]; 96% in [18]. Besides, the residual activity came out at 86% in [19] and 57% in assay [20].
For the compound `CO[C@H]1C[C@@H]2CC[C@@H](C)[C@@](O)(O2)C(=O)C(=O)N2CCCC[C@H]2C(=O)O[C@H]([C@H](C)C[C@@H]2CC[C@@H](O)[C@H](OC)C2)CC(=O)[C@H](C)/C=C(\C)[C@@H](O)[C@@H](OC)C(=O)[C@H](C)C[C@H](C)/C=C/C=C/C=C/1C`, the residual activity in assay [1] worked out at 81%; in assay [2], 103%; in assay [3] it was 108%; in assay [4], 99%; in assay [5], 92%; in [6], 92%. The residual activity in assay [7] worked out at 107%; in assay [8], 104%; in assay [9], 103%; in assay [10] it was 106%; in assay [11] it was 78%; in assay [12], 89%. For the same compound, the residual activity was determined as 82% in assay [13]; 102% in assay [14]; 87% in assay [15]; 99% in [16]; 96% in assay [17]; 97% in assay [18]. For the same compound, the results for the residual activity in [19] and in assay [20] were 85% and 63%, respectively.

For the origin of these results see ChEMBL document CHEMBL2218924, “A broad activity screen in support of a chemogenomic map for kinase signalling research and drug discovery” (Biochem J, 2013).
